Test systems include NCI-H23 lung; NCI-H226 lung; NCI-H322M lung; HOP-62 NSCLC; NCI-H460 lung; HOP-92 NSCLC; NCI-H522 lung; A549/ATCC NSCLC; 786-0 renal; COLO 205 colon; DU-145 prostate; K-562 leukemia; MALME-3M melanoma; MDA-MB-231 breast; RXF 393 renal; SF-268 CNS; SF-295 CNS; SF-539 CNS; UACC-257 melanoma; M14 melanoma.
Holding throughout (experiment): NCI-60 one-dose screen, 48 h (100 = growth as untreated, 0 = no growth, -100 = all killed)
Holding throughout (conditions): 10 µM unless noted

This is part of a sample that, as a whole, favours compounds with a hit. Of some 83,000 tested, about 20% had one in any assay.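 Interpretation: 100, growth as untreated; towards 0, rising growth inhibition; 0, no net growth; 0 to -100, cell death. Compounds scoring below 10 were considered active.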 Values without a mark were called inactive. Active and inactive are the calls of the source.

On to `O=C(COc1cccc(/C=C2\Cc3ccc(Cl)cc3C2=O)c1)Nc1nccs1`, for which the growth with NCI-H23 lung was 78.5%; with NCI-H226 lung it was 86.1%; with NCI-H322M lung, 96.9%; in the assay on HOP-62 NSCLC it was 96.5%; in the assay with NCI-H460 lung it was 89.2%; with HOP-92 NSCLC, 77.2%. The growth is 2.66% (active) in the assay with NCI-H522 lung; 88.7% with A549/ATCC NSCLC; 98.5% in the assay with 786-0 renal; 113% in the assay on COLO 205 colon; 108% with DU-145 prostate; 89.5% with K-562 leukemia. The growth was 116% with MALME-3M melanoma; 71.7% in the assay with MDA-MB-231 breast; 107% with RXF 393 renal; 108% with SF-268 CNS; 119% in the assay on SF-295 CNS; 79.9% in the assay on SF-539 CNS. Moreover, the growth with UACC-257 melanoma was 110%; in the assay with M14 melanoma it was 107%.
On to `Nc1c(Cl)cccc1[N+](=O)[O-]`, for which the growth with NCI-H23 lung was 106%; with NCI-H226 lung, 101%; in the assay with NCI-H322M lung, 110%; in the assay on HOP-62 NSCLC, 98.8%; in the assay with NCI-H460 lung, 104%; with HOP-92 NSCLC, 96.6%. Moreover, the growth is 118% in the assay on NCI-H522 lung; 101% in the assay with A549/ATCC NSCLC; 109% in the assay with 786-0 renal; 114% in the assay with COLO 205 colon; 111% with DU-145 prostate; 101% in the assay on K-562 leukemia. Besides, the growth in the assay on MALME-3M melanoma was 96.7%; in the assay on MDA-MB-231 breast it was 99.3%; in the assay on RXF 393 renal, 115%; with SF-268 CNS it was 105%; with SF-295 CNS, 107%; in the assay on SF-539 CNS it was 108%. Moreover, the growth in the assay with UACC-257 melanoma and in the assay on M14 melanoma was 108% in each case.
With `c1cc(OCCN2CCCCC2)cc(-c2n[nH]c3ccc(-c4ncn[nH]4)cc23)c1`, the growth was 43.8% with NCI-H23 lung; 61.6% with NCI-H226 lung; 37.6% in the assay on NCI-H322M lung; 60.6% in the assay on HOP-62 NSCLC; 66% in the assay on NCI-H460 lung; 44.8% in the assay on HOP-92 NSCLC. The growth is 36.8% in the assay with NCI-H522 lung; 63.8% in the assay on A549/ATCC NSCLC; 79.9% in the assay with 786-0 renal; 6.03% (active) in the assay on COLO 205 colon; 62.4% in the assay with DU-145 prostate; 36.9% in the assay on K-562 leukemia. Moreover, the growth with MALME-3M melanoma was 13.5%; with MDA-MB-231 breast it was 54.7%; in the assay with RXF 393 renal it was 90.3%; in the assay on SF-268 CNS, 77.8%; with SF-295 CNS, 92.3%; in the assay on SF-539 CNS, 49.4%. Further, the growth in the assay with UACC-257 melanoma was 70.8%; with M14 melanoma it was 22.9%.
Turning to `COc1cc2ncnc3c2cc1OCCCCCN(C)Cc1ccc(Br)cc1N3`, the growth in the assay on NCI-H23 lung is 70.2%; with NCI-H226 lung it was 88.3%; with NCI-H322M lung, 0.138% (active); in the assay on HOP-62 NSCLC it was 74.5%; in the assay with NCI-H460 lung it was 36.7%; in the assay with HOP-92 NSCLC it was 64.6%. The growth was -9.44% (active) in the assay on NCI-H522 lung; 35.1% with A549/ATCC NSCLC; 68.7% in the assay on 786-0 renal; 51.3% with COLO 205 colon; 31.1% in the assay on DU-145 prostate; 26.1% in the assay with K-562 leukemia. Besides, the growth with MALME-3M melanoma is 71.8%; in the assay with MDA-MB-231 breast, 63.7%; in the assay with RXF 393 renal, 69.3%; in the assay with SF-268 CNS, 65.1%; in the assay on SF-295 CNS it was 78.7%; with SF-539 CNS, 88.6%. Moreover, the growth with UACC-257 melanoma was 31.5%; in the assay with M14 melanoma it was 36.9%.
Take `O=c1[nH]c([C@@H]2CCCN2)nc2c1oc1ccc(Cl)cc12`: the growth was 60.7% with NCI-H23 lung; 51.8% with NCI-H226 lung; 56% in the assay with NCI-H322M lung; 47.2% in the assay on HOP-62 NSCLC; 34.4% in the assay with NCI-H460 lung; 39.8% in the assay on HOP-92 NSCLC. In addition, the growth with NCI-H522 lung was 24.7%; with A549/ATCC NSCLC, 37.9%; in the assay with 786-0 renal, 84.4%; in the assay with COLO 205 colon it was 12%; in the assay on DU-145 prostate it was 73.1%; in the assay on K-562 leukemia, 43%. Moreover, the growth with MALME-3M melanoma is 64.2%; in the assay with MDA-MB-231 breast, 67.3%; with RXF 393 renal, 72.4%; with SF-268 CNS it was 65.2%; in the assay on SF-295 CNS, 52.7%; with SF-539 CNS, 12.6%. For the same compound, the growth was 64.6% in the assay on UACC-257 melanoma and 53.6% in the assay with M14 melanoma.
Regarding `COc1ccc(/C(C)=C(\c2ccc(Cl)cc2)c2ccc(OCCN3CCCCCC3)cc2)cc1`, the growth in the assay with NCI-H23 lung was 51.3%; in the assay with NCI-H226 lung, 60.6%; in the assay on NCI-H322M lung, 79.5%; in the assay on HOP-62 NSCLC, 48.4%; in the assay with NCI-H460 lung, 32.3%; with HOP-92 NSCLC it was 79.5%. Besides, the growth was 51.5% with NCI-H522 lung; 39.4% with A549/ATCC NSCLC; 59.7% in the assay on 786-0 renal; 17.2% in the assay with COLO 205 colon; 70.1% in the assay on DU-145 prostate; 10.4% in the assay with K-562 leukemia. In addition, the growth is 51.9% in the assay with MALME-3M melanoma; 57.4% in the assay on MDA-MB-231 breast; 69.5% in the assay with RXF 393 renal; 72.3% in the assay with SF-268 CNS; 54.6% in the assay with SF-295 CNS; 56.8% in the assay with SF-539 CNS. Moreover, the growth in the assay with UACC-257 melanoma is 58.3%; in the assay with M14 melanoma, 60%.
Take `COc1cc(F)c(F)c(Nc2ccc(I)cc2F)c1NS(=O)(=O)C1(C[C@H](O)CO)CC1`: the growth is 13% with NCI-H23 lung; 41.3% in the assay on NCI-H226 lung; 14.2% in the assay on NCI-H322M lung; 25.1% with HOP-62 NSCLC; 27.8% in the assay on NCI-H460 lung; -19.1% (active) in the assay with HOP-92 NSCLC. The growth was 31.4% with NCI-H522 lung; 26.3% in the assay on A549/ATCC NSCLC; 54.5% with 786-0 renal; -0.628% (active) in the assay on COLO 205 colon; 51.2% with DU-145 prostate; 21.9% in the assay with K-562 leukemia. Besides, the growth was 0.42% (active) in the assay on MALME-3M melanoma; 23% in the assay with MDA-MB-231 breast; -2.17% (active) with RXF 393 renal; 52.9% in the assay on SF-268 CNS; 59.9% in the assay on SF-295 CNS; 53.5% in the assay with SF-539 CNS. Further, the growth was -12.7% (active) with UACC-257 melanoma and 7.68% (active) in the assay on M14 melanoma.
In the case of `CC(=O)O[C@]1(C)C[C@H](O)[C@]2(O)C=CO[C@H](O[C@@H]3O[C@H](CO)[C@@H](O)[C@H](O)[C@H]3O)[C@@H]21`, the growth in the assay on NCI-H23 lung is 99.3%; in the assay on NCI-H226 lung, 96.7%; with NCI-H322M lung, 101%; in the assay on HOP-62 NSCLC it was 95.2%; in the assay on NCI-H460 lung, 110%; in the assay with HOP-92 NSCLC, 129%. Moreover, the growth in the assay on NCI-H522 lung was 95.4%; in the assay on A549/ATCC NSCLC, 105%; in the assay on 786-0 renal it was 93.2%; in the assay with COLO 205 colon it was 108%; in the assay with DU-145 prostate, 102%; in the assay with K-562 leukemia it was 97.3%. The growth was 97.5% in the assay with MALME-3M melanoma; 98.5% in the assay on MDA-MB-231 breast; 109% in the assay on RXF 393 renal; 94.3% with SF-268 CNS; 90.9% with SF-295 CNS; 97.5% in the assay with SF-539 CNS. The growth with UACC-257 melanoma was 109%; in the assay on M14 melanoma, 98.6%.

These data come from PubChem BioAssay (NCI).
